Laboratory results as given in PubChem BioAssay AID540317 (National Center for Advancing Translational Sciences (NCATS), 2011).
About 2,200 (0.56%) of roughly 390,000 compounds were called active. Inconclusive results (about 3%) are left out. The call rests on the fitted dose curve; in most records, active means well fitted inhibition curve with a large enough effect; inconclusive means small, poorly fitted or top-dose-only effect; inactive means no such curve, though single readings can be large or run the other way. This excerpt belongs to a sample that is enriched for actives.

The compounds below were run against Chromobox protein homolog 1 (Homo sapiens) (UniProt P83916) (assay: HTS for Inhibitors of HP1-beta Chromodomain Interactions with Methylated Histone Tails). Details: AlphaScreen HP1-beta / biotin-H3K9me3 peptide binding; series mostly up to 114 µM; activity change, negative = inhibition: at the top concentration.
How it was run: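 Compound inhibition of the preformed complex between 50 nM HP1-beta and 50 nM biotinylated H3K9me3 peptide was read by AlphaScreen. Buffer was PBS pH 7.4 with 0.01% Tween-20. Incubations ran 30 min at room temperature, with 10 ug/mL donor/acceptor beads.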
Further: nearly all actives have a fitted effect of over 70% in size.
Potency means the concentration at half of the fitted maximal effect.

Chromobox protein homolog 1 (Homo sapiens), sequence (P83916 whole entry, looked up): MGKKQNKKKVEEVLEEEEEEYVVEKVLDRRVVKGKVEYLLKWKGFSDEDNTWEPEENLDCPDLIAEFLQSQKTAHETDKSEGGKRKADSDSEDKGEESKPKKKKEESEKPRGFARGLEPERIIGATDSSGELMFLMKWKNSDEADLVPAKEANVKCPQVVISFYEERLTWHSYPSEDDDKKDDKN

Row | Structure (SMILES) | activity change, negative = inhibition | Potency
1 | COc1ccc(CCNC(=O)c2ccc3c(c2)sc2nc(-c4ccc(C)cc4)cn23)cc1OC | 43.6% (inactive) | 
2 | CCN1CCN(c2ccc([N+](=O)[O-])cc2C(=O)c2ccc(Cl)cc2)CC1 | -17.5% (inactive) | 
3 | Cc1cc(N=Nc2ccc3ccccc3c2)ccc1O |  | 50.1 µM (active)
4 | COC(=O)c1ccc(OC)c(Cn2c(=O)n(Cc3ccccc3)c(=O)c3c2c2cc(OC)ccc2n3C)c1 | 10.2% (inactive) | 
5 | CN(Cc1ccccc1)C(=O)c1cc2c(=O)n(C)c3ccccc3c2s1 | 15.5% (inactive) | 
6 | CCOC(=O)C1=C(CC)Nc2ccccc2N=C1N | -17.5% (inactive) | 
7 | CCc1c(C)sc(NC(=O)C2c3ccccc3Oc3ccccc32)c1C(=O)OC(C)C | 22.5% (inactive) | 
8 | COc1ccc(Br)cc1C1C2C=CCC(C)C2C(=O)N1Cc1ccccc1 (configuration not stated) | 31.3% (inactive) | 
9 | CCOC(=O)c1[nH]c(C)c(CCC(=O)N2CCN(c3ccccc3)CC2)c1C | 16.2% [at 57 µM] (inactive) | 
10 | COCCCn1c(SCC(=O)Nc2ccccc2)nnc1-c1ccncc1 | 3.76% (inactive) | 
11 | O=C1C(Cl)=C(Oc2ccccc2)C(=O)c2ccccc21 |  | 2 µM (active)
12 | COc1ccccc1CNC(=O)C(=O)NCC(c1cccs1)S(=O)(=O)c1cccs1 (configuration not stated) | 18.9% (inactive) | 
13 | CC1(C)CCc2cc(S(=O)(=O)N3CCN(c4nc(-c5cccs5)nc5ccccc45)CC3)ccc2O1 | 19.3% (inactive) | 
14 | NC1=NOC(=O)C1C1CCCCC1 (configuration not stated) |  | 5.01 µM (active)
15 | CCN(CC)S(=O)(=O)c1cccc(NC(=O)c2ccc(S(=O)(=O)N3CCCC3)cc2)c1 | 42.7% (inactive) | 
16 | CCOc1ccc(NC(=O)CSc2nnc3c(n2)[nH]c2ccc(S(=O)(=O)N4CCOCC4)cc23)cc1 | 11.7% (inactive) | 
17 | CC(=O)Oc1ccc(OC(C)=O)c2c1C1C=CC2CC1 |  | 89.1 µM (active)
18 | CCN(CC)c1ccc(NC(=O)CN2CCN(c3ccccn3)CC2)cc1 | -7.25% (inactive) | 
19 | COc1ccc(CCNC(=O)c2ccc(CSCc3ccc(C)cc3)o2)cc1OC | -13.4% (inactive) | 
20 | Cc1cc(C)c(/C=C/c2onc(C)c2S(=O)(=O)N2CCC(C(=O)Nc3ccc(Cl)cc3C)CC2)c(C)c1 | 23.2% [at 57 µM] (inactive) | 
21 | COC(=O)c1cc(NC(=O)CCS(=O)(=O)c2cc(Br)cc3c2N(C(=O)C2CC2)CC3)cc(C(=O)OC)c1 | 15.5% (inactive) | 
22 | O=C(NCc1ccc2c(c1)CCN2C(=O)c1ccccc1)Nc1cc(F)ccc1F | -2.95% [at 57 µM] (inactive) | 
23 | COc1ccccc1-c1nnc(C2CCN(C(=O)c3ccc(Cl)cc3)CC2)o1 | 47% (inactive) | 
24 | COc1ccc(C(=O)Nc2nonc2-c2ccc(OC)c(OC)c2)cc1Cl | 29.6% (inactive) | 
25 | COc1cccc(CNC(=O)C2CCC(CNS(=O)(=O)c3cccs3)CC2)c1 (configuration not stated) | 29% (inactive) | 

Row | Structure (SMILES) | activity change, negative = inhibition | Potency
26 | COc1cc(NC(=O)c2nn(-c3ccc(C)cc3)c(=O)c3c2c2ccccc2n3C)cc(OC)c1OC | 3.41% (inactive) | 
27 | CCOc1ccc(NC(=O)c2cc(S(=O)(=O)N3CCCC3)c[nH]2)cc1 | 13% (inactive) | 
28 | CC1CCN(C(=O)c2ccc3c(c2)NC(=O)CN3)CC1 | 22.1% (inactive) | 
29 | FC(F)(F)c1cc(Nc2nc3ccccc3c3nncn23)ccc1Cl | 26.1% (inactive) | 
30 | Oc1ccc2ccccc2c1N=Nc1nccs1 |  | 6.31 µM (active)
31 | Cc1cccc(N2CCN(C(=O)c3ccc(Nc4nc5ccccc5n5nnnc45)cc3)CC2)c1C | 11.1% (inactive) | 
32 | Cc1cc2nn(-c3ccc(Cl)cc3)nc2cc1NC(=O)C(C)C | 35.5% (inactive) | 
33 | O=C(c1cccs1)c1cn(CCOc2ccc(Cl)cc2)c2ccccc12 | 17.6% (inactive) | 
34 | COc1ccc(-c2nc3scc(CCNS(=O)(=O)c4cc(F)ccc4OC)n3n2)cc1OC | -5.93% (inactive) | 
35 | CC(C)(C)C1C/C(=C/c2ccco2)C(=O)/C(=C/c2ccco2)C1 (configuration not stated) |  | 39.8 µM (active)
36 | CCN(CC)S(=O)(=O)c1cccc(-c2n[nH]c(=S)n2/N=C/c2ccc(C(=O)OC)cc2)c1 |  | 50.1 µM (active)
37 | O=C(NCCCO)c1nn(-c2ccc(Cl)cc2)nc1CO | 20.1% (inactive) | 
38 | COc1cc2c3c(c1)/C(=C1/SC(=S)NC1=O)C(=O)N3C(C)(C)C=C2C |  | 10 µM (active)
39 | c1ccc(Cn2nnc3c(N4CCCCC4)ncnc32)cc1 | 66.1% (inactive) | 
40 | O=C(NC(=S)Nc1ncccn1)c1ccccc1Br | 35.2% (inactive) | 
41 | C=CS(=O)c1sc(Cl)c(N2CCOCC2)c1[N+](=O)[O-] (configuration not stated) |  | 44.7 µM (active)
42 | OCCN1CCOCCOCCN(CCO)CCN(CCO)CC1 | 48.4% (inactive) | 
43 | COc1ccc(CCn2c3c(c(=O)[nH]c2=S)CN(C(C)C)CN3)cc1OC | 3.75% (inactive) | 
44 | COc1ccc(NC(=O)CSc2nc3ncccc3[nH]2)c(OC)c1 | 58.9% (inactive) | 
45 | C=C1CCN(Cc2ccc(OC)cc2)S(=O)(=O)c2ccccc21 | 15.4% (inactive) | 
46 | COc1cc(C(=S)NCc2ccccc2)cc(Br)c1O |  | 7.94 µM (active)
47 | Cc1cc([N+](=O)[O-])c(NC2CCCCC2)c([N+](=O)[O-])c1 |  | 15.8 µM (active)
48 | CC1=C(c2ccc(C)c(C)c2)S(=O)(=O)NC1=NCc1ccccc1Cl | -2.94% (inactive) | 
49 | CCOC(=O)c1c(NC(=O)c2cc(-c3ccc(Cl)cc3)on2)sc2c1CCCC2 | -6.48% (inactive) | 
50 | Cc1c(S(=O)(=O)NCc2ccccc2)c(=O)n(C)c(=O)n1C | 34.9% (inactive) | 

Row | Structure (SMILES) | activity change, negative = inhibition | Potency
51 | Cc1ccccc1CS(=O)(=O)CC1Nc2ccc(C(=O)NCc3ccc(Cl)cc3)cc2NC1=O (configuration not stated) | 7.19% (inactive) | 
52 | C=CC1=C(C(=O)O)N2C(=O)[C@@H](NC(=O)/C(=N/OCC(=O)O)c3csc(N)n3)[C@H]2SC1 |  | 14.1 µM (active)
53 | O=C1CN(Cc2ccccc2)S(=O)(=O)c2ccccc21 | 24.1% (inactive) | 
54 | CCOc1ccc(Nc2nc3c(S(=O)(=O)c4cccc(Cl)c4)nnn3c3ccsc23)cc1 | 7.83% (inactive) | 
55 | O=C(Nc1ccccc1Br)c1cc(CN2CCCC2)on1 | 13.6% (inactive) | 
56 | Cc1ccc(SCC(CC(C)C)N2CCN(CCc3ccccc3)CCC2=O)cc1 (configuration not stated) | 3.23% (inactive) | 
57 | COc1ccc(S(=O)(=O)NNC(=O)Nc2ccc(C)cc2)c(OC)c1 | 28.3% (inactive) | 
58 | COc1ccc(NC(=O)N2CCCC(C(=O)Nc3ccccc3OC)C2)cc1 (configuration not stated) | 67.2% (inactive) | 
59 | Cc1ccc(Cl)cc1NC(=O)NC1COc2ccccc2C1 (configuration not stated) | 18% [at 57 µM] (inactive) | 
60 | COC(=O)c1ccccc1NC(=O)C(Cc1ccccc1)N1Cc2ccccc2C1=O (configuration not stated) | 44.1% (inactive) | 
61 | COC(=O)c1ccc(/C=N/N2C(C)CCCC2C)cc1 (configuration not stated) | -18.2% (inactive) | 
62 | Cc1ccc(CNC(=O)CSc2c(C)cnc3c2c(=O)n(C)c(=O)n3C)cc1 | 31.3% (inactive) | 
63 | COc1ccc(CCNc2ncnc3c2cnn3-c2ccc(C)cc2)cc1 | 30.8% (inactive) | 
64 | COc1ccc(CCNS(=O)(=O)c2cc(-c3cc(C)no3)ccc2C)cc1OC | 38.1% (inactive) | 
65 | COc1ccc(OCc2n[nH]c(=S)n2N)cc1 |  | 10 µM (active)
66 | CCCN1CCC(=O)N(C(CSc2ccc(C)cc2)Cc2ccccc2)CC1 (configuration not stated) | 16.5% (inactive) | 
67 | Cc1oc2ccc(O)c(CN3CCCCC3)c2c1C(=O)Nc1cccc(C(F)(F)F)c1 | 1.63% (inactive) | 
68 | Cc1ccc(C)c(N2CCN(c3ccc4cc(S(=O)(=O)N5CCC(C)CC5)ccc4n3)CC2)c1 | 46.2% (inactive) | 
69 | Cc1nc(N2CCOCC2)c2c(C(=O)NCc3cccc(Cl)c3)c(C)oc2n1 | 34.2% (inactive) | 
70 | C=CCn1c(=S)[nH]c2scc(-c3ccco3)c2c1=O |  | 35.5 µM (active)
71 | Nc1ncc(S(=O)(=O)Nc2ccc(OC(F)(F)F)cc2)cn1 | 25% [at 57 µM] (inactive) | 
72 | Cc1ccc(Cl)cc1NC(=O)CN1CCN(S(=O)(=O)N2CCOCC2)CC1 | -17.4% (inactive) | 
73 | CCC(C)N1C(=O)S/C(=C/c2ccc(Sc3nc4ccccc4[nH]3)o2)C1=O (configuration not stated) | 16.7% (inactive) | 
74 | Cc1noc(C)c1S(=O)(=O)Nc1ccc(C(=O)N2CCN(c3ccc(F)cc3)CC2)cc1 | 27.9% (inactive) | 
75 | Cc1cccc(Nc2cc(C)nc(-n3nc(C)cc3C)n2)c1 | 25.9% [at 57 µM] (inactive) | 

Row | Structure (SMILES) | activity change, negative = inhibition | Potency
76 | COc1ccc(S(=O)(=O)c2c(Nc3cccc(Cl)c3)sc(C(=O)c3ccccc3)c2N)cc1 | 11.4% (inactive) | 
77 | COc1ccc(S(=O)(=O)/N=C2\C=C(NS(=O)(=O)c3ccccc3)C(=O)c3ccccc32)cc1 |  | 28.2 µM (active)
78 | Cc1cccc(-n2c(N)c(C(=O)N3CCN(C)CC3)sc2=S)c1 |  | 7.94 µM (active)
79 | COc1ccc(OC)c(-n2nnc(-c3nc(-c4cc(OC)c(OC)c(OC)c4)no3)c2C)c1 | 9.72% (inactive) | 
80 | COC(=O)C1=C(C)N(c2ccc(C)cc2)/C(=C/c2ccc(O)cc2)C1=O | 24.6% (inactive) | 
81 | CN(C)c1ccc(/C=C/C(=O)c2ccc(C(C)(C)C)cc2)cc1[N+](=O)[O-] |  | 31.6 µM (active)
82 | CCOC(=O)C1C(=O)C=C(c2ccc(OC)cc2)CC1c1ccco1 (configuration not stated) | -12.5% (inactive) | 
83 | COc1cccc(-c2nc(S(=O)(=O)c3ccc(C)cc3)c(NCc3ccccc3)o2)c1 | 76.4% (inactive) | 
84 | COc1ccccc1CN1CCC(CNC(=O)c2cnn(-c3cccc(Cl)c3)c2C2CCN(C(=O)OC(C)(C)C)CC2)CC1 | 20.2% (inactive) | 
85 | Cc1cccc(-n2ncc(C(=O)N3CCc4ccccc4C3)c2C2CCN(C(=O)OC(C)(C)C)CC2)c1 | 28.4% (inactive) | 
86 | CC(=O)Nc1ccc(S(=O)(=O)Nc2ccc(N3CCCCC3)cc2)cc1 |  | 20 µM (active)
87 | Cc1nc(SCC(=O)N2CCN(c3ccccc3)CC2)[nH]c(=O)c1C | 22% (inactive) | 
88 | Cc1ccc(CSCC2Nc3ccc(C(=O)N4CCN(c5ccc(F)cc5)CC4)cc3NC2=O)cc1 (configuration not stated) |  | 20 µM (active)
89 | COc1cc(N2CCCC2)c(OC)cc1/C=C(/C#N)c1cccc(Br)c1 |  | 35.5 µM (active)
90 | Oc1c(Br)cc(/C=N/NC(=S)NCC2CCCO2)cc1Br (configuration not stated) | 19% (inactive) | 
91 | COc1ccc(N(C)C(=O)C2CCN(S(=O)(=O)c3cc(Br)cc4c3N(C(C)=O)CC4)CC2)cc1 | 20.3% (inactive) | 
92 | CN(C)C(=O)CSc1n[nH]c(-c2ccco2)n1 | 2.01% (inactive) | 
93 | Cc1cccc(N2CCN(C(=O)Cn3ncc4c5ccccc5n(C)c4c3=O)CC2C)c1 (configuration not stated) | 36.1% (inactive) | 
94 | CSC1=N/C(=C\C=C\c2cccs2)C(=O)S1 |  | 28.2 µM (active)
95 | CCN1C(=O)c2ccccc2Sc2ccc(NC(=O)Cc3ccc(OC)cc3)cc21 | 6.32% [at 57 µM] (inactive) | 
96 | CN(Cc1ccccc1)C(=O)c1cn(C)c2ccc(S(=O)(=O)N(C)C3CCCCC3)cc2c1=O | 28.9% (inactive) | 
97 | CCc1ccc(NC(=O)CCCc2nnc3n(CCCOC)c(=O)c4sccc4n23)cc1 | 4.92% (inactive) | 
